Sampled rows, rich in hits. Any-hit rate of the full collection: about 3.8%.
esBAF inh = Bmi1 luciferase reporter increase in mESCs, primary screen, esBAF inhibitor project, mouse ES cells, Bmi1 luciferase knock-in, single point; 24 h; 100% = twice the neutral-well signal; reporter increase, % at 12.5 µM; 2% of 350,000 active; in the data active = activation above about 40%; inconclusive = no clear call, values can overlap the other calls;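 also: 0% = median of the plate's neutral control wells and 100% = double that signal; a rise in the Bmi1 reporter signal indicates esBAF inhibition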
HSF1 inh = HSF1 inhibitors in luciferase reporter cells, primary screen, cell-based, NIH3T3, luminescence; NIH3T3-HGL HSE-luciferase, MG132-induced, luminescence 8 h; active compounds read low; activity change, negative = inhibition, % at 7.5 µM (by protocol); 0.77% of 300,000 active;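 active = more than half of replicate wells show activity change below -50%, luminescence cut by over half; inconclusive = some wells, but at most half, below -50%; inactive = no replicate well below -50%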;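 also: luciferase reports HSF-1 transcriptional activity via heat shock element; 0% = median of DMSO wells and -100% = zero luminescence signal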
MITF TRPM1 HTS = activators of MITF-driven TRPM1 promoter reporter, primary screen, cell-based, SK-MEL-5, luciferase, single point | SK-MEL-5 TRPM1-promoter luciferase, 24 h; % of positive control, neutral wells = 0 | activation, % at 12.5 µM | 0.75% of 300,000 active | AID 588334, 2011;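 active = mean activation of at least 80% with every replicate also reaching 80%; inconclusive = mean reaches 80% but some replicate falls short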;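 also: 0% = neutral control wells and 100% = parthenolide positive control wells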
HSF-1 act = HSF-1 activators, primary screen, NIH3T3-HGL cells, MG132 stress, luminescence, single point; NIH3T3-HGL HSF-1 luciferase reporter, 8 h; 100% = twice DMSO control signal; activation, % at 9 µM; 1.7% of 300,000 active; AID 504408, 2011;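 active = mean replicate activation of at least 50% with a set share of replicates each reaching 50%; inconclusive = only one of those two conditions met; inactive = mean below 50% and too few replicates reaching it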;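 also: 0% = median of the neutral control wells and 100% = twice that signal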
Wnt bcat act = Wnt/beta-catenin pathway activators, primary screen, cell-based, plate reader, single point | 1.2% of 300,000 active | AID 743398, 2014 | activation, % at 9.35 µM | Wnt/beta-catenin reporter cell assay, activator; in the data active = activation above about 30%, passing the limit was not always enough; inconclusive = no clear call, values can overlap the other calls;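 also: 0% = neutral control wells and 100% = positive control wells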
An asterisk follows results filed as active; ? = inconclusive; . = not tested or not shown.

SMILES	esBAF inh	HSF1 inh	MITF TRPM1 HTS	HSF-1 act	Wnt bcat act
Cn1c(/C=C/c2ccccc2[N+](=O)[O-])nc2ccccc2c1=O	25	11	.	20	-1
CC(=O)CC1(O)C(=O)N(Cc2ccccc2)c2ccccc21 (stereo not drawn)	-4	0	13	12	43*
CC(CC(=O)Nc1cccc(F)c1)S(=O)(=O)c1ccc2c(c1)NC(=O)CO2 (stereo not drawn)	-6	2	5	1	-2
Cc1noc(C)c1NC(=O)Nc1ccc2c(c1)C(=O)N([C@H](C)CO)C[C@H](C)[C@@H](CN(C)Cc1ccccc1)OCCCC[C@H](C)O2	2	.	.	.	.
O=C(COc1ccc(Oc2ccccc2)cc1)NC1CCS(=O)(=O)C1 (stereo not drawn)	0	.	-2	.	-3
COc1ccc([C@@H](C)NC(=O)c2ccc3oc(C(C)C)nc3c2)cc1	64*	17	55	16	18
COc1ccccc1NNC(=O)c1cc(C(C)(C)C)nn1Cc1ccccc1	.	-6	.	7	54*
CCOC(=O)c1ccc(NC(=O)N2CCN(C3CCCCC3)CC2)cc1	-1	-7	7	-17	.
O=C(OCc1nc2ccccc2s1)C1CCN(S(=O)(=O)c2cccs2)CC1	56*	-5	24	9	44*
N#C/C(=C\c1ccccc1O)C(=O)Nc1cccnc1	41	22	94*	22	36*
CCCn1c(CNc2ccc(Br)cc2)nc2ccccc21	48*	19	19	19	6
CC(=O)Nc1ccc(N=Cc2c(O)c3ccccc3oc2=O)cc1	0	26	-5	63*	1
O=C(O)COc1ccccc1/C=N/NC(=O)c1ccc2c(c1)OCCO2	13	-60*	18	-67	2
O=C(C[C@@H]1C[C@@H]2c3cc(NC(=O)Nc4ccccc4)ccc3O[C@@H]2[C@@H](CO)O1)NCc1cccnc1	10	.	.	.	.
CCOC(=O)c1cnc(SCC(C)C)nc1N	52*	26	109*	47	70*
COc1ccccc1S(=O)(=O)N[C@H]1CC[C@@H](CCNC(=O)C2CCC2)O[C@H]1CO	-1	.	.	.	.
COc1ccc(/C=C/C(=O)OCC(=O)N2c3ccccc3CC2C)cc1 (stereo not drawn)	-5	.	.	.	0
C[C@H](CO)N1C[C@H](C)[C@@H](CN(C)C(=O)c2ccc(F)cc2)Oc2cc(C3=CCCC3)ccc2S1(=O)=O	-4	.	.	.	.
O=C1CCCC(O)=C1N=Nc1ccc2c(c1)OCO2	.	14	19	6	46*
O=C(C[C@@H]1C=C[C@@H](NC(=O)Nc2cc(F)ccc2F)[C@H](CO)O1)NCc1ccccn1	-3	.	.	.	.
C/C(=N\Nc1ccc([N+](=O)[O-])cc1)c1cccc(N)c1	85*	4	108*	22	26
COc1cccc(/C=C2/NC(=O)N(CC(=O)Nc3ccc(C)cc3)C2=O)c1OCc1cccc(C(=O)O)c1	2	-5	8	6	0
Cc1ccc(OCC(=O)N(Cc2ccco2)C2CCS(=O)(=O)C2)cc1C (stereo not drawn)	0	-6	4	-16	.
O=C(/C=C/c1cccs1)c1ccc(N2CCOCC2)cc1	52*	-37	20	-48	7
COc1ccc(-c2csc(-c3ccc(O)cc3)n2)cc1	.	22	35	23	2
SMILES	esBAF inh	HSF1 inh	MITF TRPM1 HTS	HSF-1 act	Wnt bcat act
CCOC(=O)N1CCN(S(=O)(=O)c2ccc(F)c(C(=O)Nc3ccc(C)c(Cl)c3)c2)CC1	.	12	2	45	2
COCCNC(=O)C[C@H]1C[C@@H]2c3cc(NC(=O)c4cccnc4)ccc3O[C@@H]2[C@@H](CO)O1	3	.	.	.	.
O=C(N/N=C/c1ccc2c(c1)OCO2)c1ccc(Br)o1	.	21	87*	38	43*
C[C@@H]1CN([C@@H](C)CO)C(=O)c2cc(N(C)C)ccc2O[C@@H](C)CCCCO[C@H]1CN(C)C(=O)c1ccncc1	-5	.	.	.	.
CCOC(=O)/C(C#N)=C/c1cc(C)n(-c2ccc(Br)cc2)c1C	.	0	.	-14	15
Cc1ccnc(NC(=O)Nc2ccc3c(c2)N(C)C(=O)CS3)c1	.	30	187*	69*	24
O=C(O)CC(Cc1ccc(Br)cc1)C(=O)O (stereo not drawn)	-6	-76*	5	-81	.
Nc1nnc(SCc2ccc(F)cc2Cl)s1	4	14	24	13	3
COCC(=O)Nc1ccc2c(c1)[C@H]1C[C@H](CC(=O)NC3CCCC3)O[C@H](CO)[C@H]1O2	1	.	.	.	.
O=C(Nc1ccc(Cl)c(S(=O)(=O)N2CCOCC2)c1)c1cc2ccccc2oc1=O	82*	.	27	.	3
COc1ccc(C(C#N)=Cc2ccc(OC)c(OC)c2)cc1	68*	.	.	.	2
Cc1onc(-c2c(Cl)cccc2Cl)c1NC(=O)NC1CCSC1 (stereo not drawn)	.	2	.	3	34*
CC(C)NC(=O)N(C)C[C@@H]1Oc2cc(C#Cc3ccccn3)ccc2S(=O)(=O)N([C@H](C)CO)C[C@H]1C	2	.	.	.	.
O=C(O)CSc1nc2ccccc2nc1Cc1ccccc1F	.	23	1	54*	2
CC(C)OC(=O)Cc1nc2sc(-c3ccccc3)cc2c(=O)[nH]1	49*	28	.	52*	12
COCCNC(=O)C[C@H]1C[C@@H]2c3cc(N(C)C)ccc3O[C@@H]2[C@@H](CO)O1	-4	.	.	.	.
CC(=O)N[C@@H]1CC[C@@H](CCNC(=O)C2CCCC2)O[C@@H]1CO	-1	.	.	.	.
COc1cc(/C=N/NC(=O)c2cccs2)ccc1O	9	9	4	41	4
O=C1CSC(=S)N1/N=C/c1cccc(C(F)(F)F)c1	.	52	-8	68*	-2
O=C(c1ccc(F)cc1F)N1CCCC(c2nc(-c3cccs3)no2)C1 (stereo not drawn)	7	4	2	22	-1
CC(C)NC(=O)N(C)C[C@H]1Oc2ccc(NS(=O)(=O)c3ccc(Cl)cc3)cc2C(=O)N([C@H](C)CO)C[C@@H]1C	4	.	.	.	.
CCCCn1cnc2cc(NCc3cccc(OC)c3O)ccc21	27	1	21	0	3
COc1ccc(/C=N/Nc2snc(SC)c2C#N)cc1OC	53*	40	?	42	.
Clc1cccc(CSc2nccn2-c2ccccc2)c1	5	-1	-4	4	-2
O=C(c1cc2ccccc2oc1=O)N1CCOCC1	49*	26	63	42	35*
SMILES	esBAF inh	HSF1 inh	MITF TRPM1 HTS	HSF-1 act	Wnt bcat act
COc1ccc(N(C)C(=O)c2oc(=O)c3ccccc3c2-c2ccccc2)c(OC)c1	1	-79*	-5	-85	-1
COc1ccc(C2=NN(CN3C(=O)C(=O)c4ccccc43)C(c3ccc(OC)cc3)C2)cc1 (stereo not drawn)	.	20	56	?	54*
O=C(Nc1ccccc1)c1ccc(-c2ccccc2C(F)(F)F)o1	52*	.	79	.	29
CCOc1ccc(OCCN2C(=O)c3ccccc3C2=O)cc1	63*	9	75	31	2
COc1ccc(/C=C/C(=O)c2cc3c(cc2N)OCO3)cc1	.	11	57	17	52*
COc1cccc(-c2nnc3n2N=C(C(C)(C)C)CS3)c1	-40	-63*	-61	-66	-31
